Compound activity from PubChem.
Hits are enriched below; roughly 9% of the tested compounds scored in any of these assays.
HTT cytoprotect: protects HTT-Q103 PC12 cells, measured by ATP | PC12 HTT-Q103 induced, cytoprotection, ATP luminescence, 40 h | Potency, µM (highest dose often 56.4 µM), inactives show cytoprotection (ATP increase), hits mostly activators | 230,000 tested, 0.14% active; further: % of control where 0% means no effect; nearly all actives have a fitted effect of over 45% in size
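Cells were plated at 1500 per well in phenol red-free DMEM with 5% equine and 5% calf serum. Tebufenozide (100 nM final) and compounds were added, then ATPlite reagent, and luminescence was read.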
HPGD inh: inhibitors of human 15-hydroxyprostaglandin dehydrogenase (HPGD) | P15428 | purified HPGD, NADH fluorescence kinetic, PGE2 substrate | Potency, µM, without a hit: at the top dose activity change, negative = inhibition, actives largely listed as inhibitors | 150,000 tested, 4.3% active | AID 894; active means well fitted inhibition curve with a large enough effect, not every such curve was filed as active; inconclusive means small, poorly fitted or top-dose-only effect, or another doubt; inactive means no such curve, though single readings can be large or run the other way; further: on the % scale 0 is the no-effect control and ±100 the full control effect
Target sequence (P15428 whole entry, looked up): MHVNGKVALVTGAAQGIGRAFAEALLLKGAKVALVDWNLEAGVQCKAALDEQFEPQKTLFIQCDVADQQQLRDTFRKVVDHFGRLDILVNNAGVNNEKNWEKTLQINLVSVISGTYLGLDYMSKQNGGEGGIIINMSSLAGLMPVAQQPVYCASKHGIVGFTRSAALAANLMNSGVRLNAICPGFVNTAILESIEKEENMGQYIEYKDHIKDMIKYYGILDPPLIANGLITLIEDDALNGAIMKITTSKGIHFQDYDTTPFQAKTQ
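NADH formation kinetics: reaction with 30 uM PGE2 and 1 mM NAD+ (final), 20 nM enzyme, Tris-HCl pH 8 with Tween 20, after 15 min compound preincubation at room temperature. Fluorescence change, last versus first of five reads.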
Luc counter: counter-screen: inhibitors of Kinase-Glo firefly luciferase; Q27757; Kinase-Glo luciferase, ATP luminescence, 8 min; Potency, µM (titrated, usually from 38.3 µM), inactives show top-dose activity change, negative = inhibition, usual class: inhibitors; 200,000 tested, 0.28% active; further: on the % scale 0 is the no-effect control and ±100 the full control effect; nearly all actives have a fitted effect of over 60% in size
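Recombinant Kinase-Glo luciferase, 10 uM ATP (linear range), luciferin; imidazole pH 7.2 / KCl / MgCl2 / Tween / BSA buffer; 8 min RT; luminescence.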
ALDH1A1 inh: blocks purified human ALDH1A1 activity | Potency, µM (top dose mostly 75.3 µM), for the others: top-dose activity, negative = inhibition, usual class: inhibitors | 220,000 tested, 7.3% active | Purified ALDH1A1, NADH fluorescence, propionaldehyde substrate; active means well fitted inhibition curve with a large enough effect, not every such curve was filed as active; inconclusive means small, poorly fitted or top-dose-only effect, or another doubt; inactive means no such curve, though single readings can be large or run the other way;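 further: plate controls were no enzyme wells and a reference inhibitor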
HttQ103 aggreg: inhibitors of mutant huntingtin aggregate formation in PC12 cells | Potency, µM (doses to about 46.1 µM), for the others: top-dose activity change, negative = inhibition, hits mostly inhibitors | 220,000 tested, 1.1% active | PC12 HttQ103-GFP aggregates, Acumen cytometry, 40 h; further: on the % scale 0 is the no-effect control and ±100 the full control effect; nearly all actives have a fitted effect of over 60% in size
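Aggregates are detected as GFP objects 1–25 µm with signal 6 STDEV over background in lysates of induced PC12 cells. These carry Huntingtin exon 1 with 103 glutamines fused to GFP under an ecdysone promoter; compounds titrated.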
LMNA splice mod: modulators of lamin A splicing; HeLa LMNA splicing GFP/RFP minigene ratio, 48 h; AID 1487; Potency, µM (highest dose often 46.1 µM), without a hit: at the top dose ratio change, negative = inhibition, most hits filed as inhibitors; 200,000 tested, 0.01% active; active means well fitted inhibition curve with a large enough effect in the signal ratio, with a control signal flat, not every such curve was filed as active; inconclusive means small, poorly fitted or top-dose-only effect, or effect the other way, or a change in a side signal; the % refers to the signal ratio; further: on the % scale 0 is the no-effect control and ±100 the full control effect
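Read-out is the ratio of GFP to DsRed2 object intensity, acquired by 488 nm laser-scanning cytometry on HeLa lamin A-EGFP minigene reporter cells. Compound incubation 48 hrs at 37 °C in Opti-MEM with 2% FBS; DMSO 0.5% final.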
Active calls of the source: *; ? = inconclusive; . = no result shown; ! = repeats disagree; [ ] = another dose, or the depositor's remark. Unless noted, the call rests on the fitted dose curve; in most records, active means well fitted curve in the direction sought with a large enough effect; inconclusive means small, poorly fitted or top-dose-only effect, or another doubt; inactive means no such curve, though single readings can be large; an effect the other way counts as inactive or inconclusive. Potency means the concentration at half of the fitted maximal effect.

SMILES | HTT cytoprotect | HPGD inh | Luc counter | ALDH1A1 inh | HttQ103 aggreg | LMNA splice mod
Cn1cc(C=O)c2ccccc21 | 0.9%[10 µM] | . | -1.0% | 2.82µM* | 3.3%[9.22 µM] | .
Cc1ccccc1N=CC1=C(O)c2ccccc2C1=O | -4.1% | . | 12.6µM* | ? | -7.4%[9.22 µM] | .
COc1ccc(CNC(=O)c2ccccc2SC)cc1 | 15.9% | 6.31µM* | 0.0% | 5.9% | 5.9% | -0.1%
Cc1[nH]c2ccccc2c1N=Nc1ccc(F)cc1 | 2.4% | . | 0.0% | 2.9% | -12.2% | -4.8%[9.22 µM]
CN(c1ccccc1)c1nc2ccsc2c(=O)s1 | -39.1% | 28.2µM* | -1.6% | -15.7% | -17.3% | 6.3%
COC(=O)c1ccc(COc2ccc3c(c2)CCC3)o1 | -2.1%[10 µM] | . | . | . | -3.3%[9.22 µM] | .
CCCC1CC(C)(C(=O)CSc2n[nH]c(-c3ccccc3)n2)OC1=O (configuration not stated) | -4.7% | -29.7% | 2.9% | 10µM* | 16.9% | -15.9%
COc1ccc(O)c(/C=N/NC(=S)Nc2cccnc2)c1 | -147.8% | . | -1.2% | ? | 12.6µM* | 24.7%[46 µM]
CCOC(=O)c1c(C)nc2sc3c(=O)[nH]cnc3c2c1-c1ccc(OC)cc1 | . | ? | -1.2% | ? | 7.3% | -3.3%
CCN(C(=O)c1coc(=O)c2ccccc12)c1cc(OC)ccc1OC | 8.6%[10 µM] | -17.6% | 3.2% | -8.0% | -1.8% | -15.1%
CC(C)OCCCNS(=O)(=O)c1ccc2c(c1)oc(=O)n2C | -9.9% | 0.4% | 1.8% | -5.2% | ? | 2.1%
O=C1O/C(=C\C(=O)N2CCOCC2)c2ccccc21 | 2.3% | -5.3% | -5.2% | 5.3% | -32.4% | ?
COc1ccc(C(=O)/C=C/c2ccc(OC)c(COc3ccccc3F)c2)cc1 | 6.5%[10 µM] | -25.4% | 2.4% | 2.51µM* | 8.5% | -20.5%
CCN(C(=O)Nc1cn(CC(C)C)c(=O)c2ccccc12)c1cc(C)ccc1C | . | . | . | . | . | -1.8%[46 µM]
Cc1ccc(CNC(=O)c2ccc3c(=O)n(CCCN4CCCC4=O)c(=S)[nH]c3c2)cc1 | -11.7%[10 µM] | -26.2% | -0.8% | ? | 0.8% | 9.3%
Cc1ccc(NC(=S)c2nc3ccccc3[nH]2)c(C)c1 | -23.7%[10 µM] | 31.6µM* | -13.8% | ? | ? | 4.1%
Cc1cc(C(=O)N/N=C/c2cc(Cl)cc([N+](=O)[O-])c2O)c2ccccc2n1 | -0.1%[10 µM] | -22.5% | -2.1% | 6.4% | 15.8µM* | ?
CCOc1c(Cl)cc(C(=O)Nc2ccccc2C(=O)O)cc1Cl | -68.6% | 14.1µM* | -2.7% | ? | -26.6% | ?
Cc1ccc2c(c1)N(CCC(=O)NCc1ccccn1)C(=O)CO2 | -11.9%[10 µM] | -6.4% | -4.6% | 22.4µM* | -5.9% | -2.4%
Cc1cccc(S(=O)(=O)N2CCC(CO)(Cc3ccccc3)CC2)c1 | 14.1%[10 µM] | . | 3.4% | 20µM* | 16.4%[9.22 µM] | -4.0%[46 µM]
CN(Cc1ccccc1)c1nc(N)c([N+](=O)[O-])c(NCc2ccccc2)n1 | 27.1%[10 µM] | -11.5% | 3.6% | -7.7% | 14.7% | ?
CCc1nnc(NC(=O)C2CCCN2S(=O)(=O)c2ccc(F)cc2)s1 (configuration not stated) | -13.8%[10 µM] | -0.9% | -0.1% | 0.4% | -8.1% | 0.6%
Cc1cc(C)cc(NC(=O)CN2CCC(NC(=O)Cc3ccccc3)CC2)c1 | -15.3% | -6.1% | 0.1% | 13.6% | 1.1% | -2.9%
O=C(O)c1ccc(N2Cc3ccccc3C2)cc1O | 0.3% | 15.8µM* | ? | 28.2µM* | 0.2% | 4.0%
Cc1onc(-c2ccccc2Cl)c1C(=O)N1CCN(C(=O)c2ccco2)CC1 | -7.6% | -6.8% | 0.3% | 22.4µM* | ? | ?
O=C(OCc1nnc(-c2ccccc2)o1)c1ccc(S(=O)(=O)NCc2ccco2)cc1 | -15.7%[10 µM] | 11.2µM* | -3.2% | 15.5% | 1.8% | -8.4%
COc1ccc(C2/C(=C(/O)c3ccc(C)cc3)C(=O)C(=O)N2C)cc1 (configuration not stated) | 4.2%[10 µM] | -11.3% | 1.7% | -0.4% | 6.8% | -10.0%
